# Where a chain is given by its changes, count along the chain named. Over roughly 24,000 sequences, “enrichment r” has its median near 0.99; the highest 2% begin near 3.7. For the sample, the highest values were picked, then their nearest neighbours and some sequences at random.
# T1: UNK ZnF1-3 (human, UniProt Q9C0B0 31-174)
# T1 sequence: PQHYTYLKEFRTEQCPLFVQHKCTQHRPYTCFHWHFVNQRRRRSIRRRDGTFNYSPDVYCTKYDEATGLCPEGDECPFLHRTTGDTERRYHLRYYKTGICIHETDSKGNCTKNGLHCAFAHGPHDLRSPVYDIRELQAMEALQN
# B1: chr9:58044877:58044878:-_ENSMUSG00000051243_ENSMUST00000114144|mus_hu|FALSE|FALSE (ssRNA)
# RNA: GGGAGUUCUACAGUCCGACGAUCUCCCAGAGGCUGGGAAGGGGGUGUUAGCACCAGACCCGAAAUGUCGCUGUCUUUGAAAACAACGAAAACAGGAAAAUCUGAGCGCGGAGCUGAAAGGCGCCCCAGGCACCGGGCUGGACUCAACAGAGGAUUGAGCAUCA
# B2: chr11:46405157:46405158:+_ENSG00000110492_ENST00000395566|hu_hu|hu_hu_hu_mus_False|28_98 (ssRNA)
# RNA: GGGAGUUCUACAGUCCGACGAUCCCCUCCCCACUUUGGCUGGGGAGUGUGGGCGUGAGAGGACAGGCGUGAUUGACAGAGCUGACAGGAAGACAAAAGGCACUGGUGGGUCACAUCUUGGGCCUGUGGGAGAGGAGGGCUCCGCAACAGAGGAUUGAGCAUCA
# B3: 11472005_11472125_940_CDS_ENSG00000105520_ENST00000251473|human|control|control (ssRNA)
# RNA: GGGAGUUCUACAGUCCGACGAUCCUUGCAGGGGAAGGCGCGGCGCGCGGCGGCCACGAGGCUGGGACUGCCAGCGCAGGCACCCUGGUCAGUGACAAAGCGGUCGGGACCUGGCCGAUCCGGAGAAGGUGGCAGGCAGCCCAGCAACAGAGGAUUGAGCAUCA
# B4: chr17:45760540:45760541:+_ENSG00000108424_ENST00000290158|hu_hu|motif|central (ssRNA)
# RNA: GGGAGUUCUACAGUCCGACGAUCUUUCCCUAGAGUAAAAAAAACAAAAAACAAAACCAAAAAAAAAAAACAAAACAAAACCGGAAGAGCGUCUUUCCUCUGUGUGUGUGUUUUUUUUUUUUUUUUUUUUUUUUUUUUUACAUCCAACAGAGGAUUGAGCAUCA
# B5: chr3:41267201:41267202:+_ENSG00000168036_ENST00000349496|hu_mus|motif|central (ssRNA)
# RNA: GGGAGUUCUACAGUCCGACGAUCCAAGAAUUUCACGUUUGUUUUGUUGAGCAAAGCAACCAUUUUCUGCAGUCCACCAGCGGGGCGCACUGCCAUUUUAGCUCCUUCCUGAUGGAGCAGGAGAUUAUGCAGUGUCGUGAUGGCCAACAGAGGAUUGAGCAUCA
# B6: chr17:15081082:15081083:+_ENSMUSG00000050088_ENSMUST00000052691|mus_mus|FALSE|FALSE (ssRNA)
# RNA: GGGAGUUCUACAGUCCGACGAUCUGCUCCAGCAUAUUCAAGGGAUCAGAAGAGAAUUUCAAGCACCAGUUUCAAAAUGCUAAUCAAUAUCGUCCAGAGAACUGAUUCCUCCUCUUGGGCUGCCUCUUCUGGAGCGUAAGCCUGCAACAGAGGAUUGAGCAUCA
# B7: chr13:113752066:113752067:+_ENSG00000126217_ENST00000375604|hu_mus|FALSE|FALSE (ssRNA)
# RNA: GGGAGUUCUACAGUCCGACGAUCAGGGGAAGUGGGGCCUGCCCUGACGUGGAGAGGCAGCCAGUGCCUGAGUUGCUGAGGAUGACUGACAGCAUGGAGUUAUACAUUUUCUUUAAAAAUAAUAAAAAUAUCCUAAUUUAAUGACAACAGAGGAUUGAGCAUCA
# B8: 110847190_110847310_5644_3pUTR_ENSMUSG00000021700_ENSMUST00000167824|mouse|control|control (ssRNA)
# RNA: GGGAGUUCUACAGUCCGACGAUCUAGUUGCUGAGGGGAACUGAAGAAUGAGGCAAUGCUGUUCUGUGGGGAUAGUGCUUUUAGAAUAUCCUUAAUCAUUUUUUUUUAAAAAACAUGUGGCAGUAUAAAAGGACUACACAAUGACAACAGAGGAUUGAGCAUCA
# B9: chr16:36085169:36085170:+_ENSMUSG00000075229_ENSMUST00000164916|mus_mus|FALSE|FALSE (ssRNA)
# RNA: GGGAGUUCUACAGUCCGACGAUCCUUUAAUAACGUUAAGUCAUCCAGGUUCUUUUCUCUCUCUUCUCGGAGACUUUUUACUACUGCUGAGGUCUGGGCUAUACAGUUCUUUAUAACUCUGUCCCUACUGACAUGAGCUGCCAUCAACAGAGGAUUGAGCAUCA
# B10: chr8:96496865:96496866:-_ENSMUSG00000031751_ENSMUST00000053766|mus_hu|motif|central (ssRNA)
# RNA: GGGAGUUCUACAGUCCGACGAUCGCAGUCCAGUCAACACCAGAAGAGAUCAUACCUACAGUUAAAAUUUGCAGUGUUUCGGAGGGGAAGAGAAAUGUCACAUAGAAAGUAUUACAAAGAAGGAUUAAAUUUAUCAGCUGUCCACAACAGAGGAUUGAGCAUCA
# B11: chr2:203071915:203071916:-_ENSG00000116030_ENST00000392246|hu_mus|motif|central (ssRNA)
# RNA: GGGAGUUCUACAGUCCGACGAUCCUAAGAGAUGGAGUGCCAGUAUUCAAUUUUCAUUUUGAACACCACAUUACAAAAGAACGGUUUUUAAAAAUAAAAAAGGAUUGAGGGAAAGGAAAAAUAAAAAAUAAAAAGAAUUAUCUACAACAGAGGAUUGAGCAUCA
# B12: chr3:100438856:100438857:+_ENSG00000114354_ENST00000490574|hu_hu|motif|central (ssRNA)
# RNA: GGGAGUUCUACAGUCCGACGAUCAACAAAUAAUGUCAGUUUCAGUAUCCUACUGCACUGAAUUGCAAAGGAAAGGUCAGAACGGUCAAAAAUUGUUAUAAGAUCUCCAUCUUCAUCUUUAUACUUUAUUGUUACUUCAUCAUUCAACAGAGGAUUGAGCAUCA
# B13: chr11:51935959:51935960:+_ENSMUSG00000020349_ENSMUST00000020608|mus_hu|FALSE|FALSE (ssRNA)
# RNA: GGGAGUUCUACAGUCCGACGAUCGGUUCUGACAAUAACAAAGAACAACAUGGGGCUGAGAUUUGAGUAGGGAAUAAACUGAGUGCAGACAAAUCAUAUAAUUAAAUUAAACGGUAUCCCUGAAAAUAAAAAGAACAAUUUCAACAACAGAGGAUUGAGCAUCA
# B14: chr2:55200753:55200754:-_ENSG00000115310_ENST00000317610|hu_mus|FALSE|FALSE (ssRNA)
# RNA: GGGAGUUCUACAGUCCGACGAUCUUGGAUUUUGGCCAUGGCAUCCUUAACGCUCUUGUUUGCAAGUCCUAGAUAAUGAUCUAUCUGCGCCUGAUGCCGUUCAUAUAUAACAGGAAUACUGAAGAGUGAGAUCAGAGCUAAAAUCAACAGAGGAUUGAGCAUCA
# B15: chr6:31461392:31461393:+_ENSMUSG00000025609_ENSMUST00000026699|mus_mus|motif|central (ssRNA)
# RNA: GGGAGUUCUACAGUCCGACGAUCACCUGACGGACACUAGAGGCUUUGGAUAACCAUGUCAUUUCAACAGUAAGACAAACGGUAGAGACAACCCCCACAGUCAAAAACCACAUAUAAAAAUUAGAAUUUGCUUAAUACAGAAAACAACAGAGGAUUGAGCAUCA
# B16: chr2:203071915:203071916:-_ENSG00000116030_ENST00000392246|hu_mus|FALSE|FALSE (ssRNA)
# RNA: B11 RNA with G82U, G83A
# Molecular target: T1, UNK ZnF1-3
# Assay: nsRBNS (natural sequence RNA bind-n-seq); RBNS binding buffer (assumed for nsRBNS): 25 mM Tris pH 7.5, 150 mM KCl, 3 mM MgCl2, 0.01% Triton X-100, 500 ug/ml BSA, 20 U/ml SUPERase-In, 4 C; UNK is unkempt and MSI1 is Musashi-1; names of the RNAs are library labels; protein concentration not given here; high values mean tight binding
row,Binder,binding signal [enrichment R]
1,B1,1.01
2,B2,2.01
3,B3,0.958
4,B4,3.38
5,B5,0.539
6,B6,1.42
7,B7,3.79
8,B8,1.67
9,B9,0.477
10,B10,3.52
11,B11,10.9
12,B12,0.76
13,B13,3.8
14,B14,1.23
15,B15,3.37
16,B16,10.6

# From article PMC12136788
